NS1 function inh: influenza NS1 inhibition; Potency, µM (highest dose often 46.1 µM), for inactives: at the highest dose activity, positive = more growth; AID 2326; actives 0.4% (n = 270,000); calls by dose curve; further: actives are rising curves; nearly all actives have a fitted effect of over 50% in size
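Read-out: OD600 growth recovery of NS1-expressing budding yeast. Cells grown overnight at 30C in -URA glucose medium, washed, resuspended and diluted 1:100 in 2% galactose assay medium, pH 6.0. Same strain lacking NS1 served as positive control.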
AmpC detergent: blocks E. coli AmpC beta-lactamase in detergent assay. AmpC hydrolysis of nitrocefin, absorbance 480 nm, 0.01% Triton. Potency, µM (doses to about 114 µM), for the others: at the top dose activity change, negative = inhibition, usual class: inhibitors. actives 0.041% (n = 370,000). AID 485294;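 further: 0% = no-compound wells and -100% = no-enzyme wells; nearly all actives have a fitted effect of over 25% in size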
Target sequence (P00811 whole entry, looked up): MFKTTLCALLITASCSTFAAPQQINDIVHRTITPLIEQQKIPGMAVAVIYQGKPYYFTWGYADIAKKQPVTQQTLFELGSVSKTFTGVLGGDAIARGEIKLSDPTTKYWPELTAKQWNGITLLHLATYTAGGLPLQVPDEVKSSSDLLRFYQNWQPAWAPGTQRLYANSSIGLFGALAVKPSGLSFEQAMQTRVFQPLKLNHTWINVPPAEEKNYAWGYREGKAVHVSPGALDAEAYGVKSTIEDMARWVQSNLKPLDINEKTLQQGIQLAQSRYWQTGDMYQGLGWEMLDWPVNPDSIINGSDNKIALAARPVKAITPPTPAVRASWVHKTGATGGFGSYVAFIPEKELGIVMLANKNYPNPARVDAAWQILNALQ
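20 mM phosphate pH 7.0 + 0.01% (detergent screen) or 0.0001% Triton X-100; 5.3 nM AmpC reagent; cpd preinc 15 min RT; nitrocefin (800 uM stock) to start; A480 q20 s × 4 min; Activity was normalised to no-enzyme and no-compound control wells.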
AMA1 RON2 block: inhibitors of Plasmodium falciparum AMA1-RON2 interaction. AID 720542. AlphaScreen AMA1-biotinylated RON2 peptide binding. actives 0.2% (n = 360,000). Potency, µM (doses to about 58.2 µM), for inactives: at the top dose activity change, negative = inhibition, hits mostly inhibitors;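 further: 0% = vehicle wells and -100% = peptide control; nearly all actives have a fitted effect of over 45% in size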
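AMA1 (3D7) with his tag at 25 nM final met compounds first, then biotinylated RON2 peptide at 25 nM; detection used donor plus acceptor beads, 10 µg/mL apiece, read by AlphaScreen after 30 min at room temperature.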
AmpC inh no detg: AmpC beta-lactamase inhibition without detergent; P00811; AmpC nitrocefin hydrolysis, absorbance 480 nm, 0.0001% Triton; Potency, µM (doses to about 57.1 µM), without a hit: at the top dose activity change, negative = inhibition, usual class: inhibitors; actives 0.52% (n = 330,000); AID 485341;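 further: plate controls were no compound for no effect and no enzyme for full effect; nearly all actives have a fitted effect of over 20% in size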
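AmpC (5.3 nM in the dispensed reagent) in 20 mM phosphate pH 7.0 with 0.01% (detergent screen) or 0.0001% Triton X-100 was preincubated with compounds for 15 min at room temperature. Nitrocefin was then added from an 800 uM solution, and hydrolysis was followed at 480 nm.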
* marks the source's active call; other numbers are inactive results; ? = inconclusive; / = not tested or not shown; [ ] = another dose, or the depositor's remark. Rows were chosen to be rich in hits. Some 0.86% of all compounds tested hit in one or more screens of this group. Unless noted, the call rests on the fitted dose curve; in most records, active means well fitted curve in the direction sought with a large enough effect; inconclusive means small, poorly fitted or top-dose-only effect, or another doubt; inactive means no such curve, though single readings can be large; an effect the other way counts as inactive or inconclusive. Potency means the concentration at half of the fitted maximal effect.

SMILES | NS1 function inh | AmpC detergent | AMA1 RON2 block | AmpC inh no detg
CN(C)S(=O)(=O)c1ccc(C(=O)Nc2cc(S(=O)(=O)Nc3ccccc3Cl)ccc2N2CCCCC2)cc1 | ? | -3.9% | 4.7% | 3.16µM*
Cc1ccc(SCC(=O)Nc2ccc3oc(-c4cccc(Cl)c4)nc3c2)cc1 | / | 9.2% | / | /
CC(C)CC1C(C#N)=C(N)OC2=C1C(=O)CC(c1ccccc1)C2 (stereo not given) | / | ? | 6.8% | 28.2µM*
CCCc1c(C)[nH]c2ccc(C(=O)O)cc2c1=S | 10.3% | 39.8µM* | -17.1% | -33.4%
Cc1cc(O)c(-c2cc(C(=O)Nc3sc4c(c3C(=O)NCc3ccco3)CCC4)[nH]n2)cc1C | ? | ? | 116.1% | -0.9%
CCOC(=O)C1CCN(C(c2cccc(OC)c2)c2sc3nc(C)nn3c2O)CC1 (stereo not given) | -19.5% | ? | -6.3% | 10µM*
O=C(CSc1nnc(SCc2cccc3ccccc23)s1)c1ccc2c(c1)OCO2 | 6.6% | -8.9% | 41.2% | 25.1µM*
COc1ccccc1N1CCN(/N=C/C=C/c2ccccc2[N+](=O)[O-])CC1 | 5.2% | 0.1% | 5.62µM* | 44.9%
CCC(C(=O)NC1CCCC1)N(Cc1ccco1)C(=O)CNS(=O)(=O)c1ccccc1 (stereo not given) | -1.5% | 1.2% | -17.0% | 1.4%
O=C(Nc1cccc(NC(=O)c2cccs2)c1)c1ccc2c(c1)OCCO2 | 1.5% | -3.8% | -6.4% | 7.08µM*
COc1cccc2sc(N(Cc3cccnc3)C(=O)C3CCCCC3)nc12 | / | 1.9% | / | /
CCC(=O)Nc1ccc(N2CCN(C(=O)c3ccco3)CC2)c(Cl)c1 | 3.0% | -4.8% | ? | -35.7%
CC(C)NC(=S)N/N=C/c1sc(N2CCCCC2)nc1-c1cccs1 | 23.9% | -12.0% | 17.7%[11.6 µM] | -6.3%
O=C(CCCSc1ccccc1)Nc1nc(-c2ccco2)c(-c2ccco2)s1 | 23.3% | -5.0% | ? | 28.2µM*
COc1ccc(OC)c2c1sc(=NC(=O)c1cccc(N3C(=O)CCC3=O)c1)n2C | 16.7% | ? | 3.3% | 39.8µM*
Cc1cccc(OCCSc2nc3ccccc3n2CC(=O)N2CCOCC2)c1 | / | 8.2% | / | /
O=C(O)C/C(=C\c1cccc(NC(=O)c2ccccc2Cl)c1)c1nc2ccccc2s1 | -79.8% | -3.4% | 0.0% | 15.8µM*
O=C(O)c1c[nH]c2c([N+](=O)[O-])cccc2c1=O | / | / | -18.7% | /
CC(C)CCNC(=O)C1C2C=CC3(CN(Cc4ccccc4Cl)C(=O)C13)O2 (stereo not given) | 7.4% | ? | 10.1% | 8.91µM*
COc1ccc(OC)c2sc(NNC(=O)COc3ccccc3)nc12 | / | -3.4% | 87.6% | -22.9%
O=S(=O)(c1ccccc1)N1CCC(c2ccncc2)CC1 | / | 3.8% | / | /
CCCCC(c1nnnn1CS(=O)(=O)c1ccc(C)cc1)N1CCN(c2ccccc2)CC1 (stereo not given) | 7.08µM* | -0.2% | -9.0% | -22.8%
CC(=O)Nc1ccccc1OCc1cnc(Cl)s1 | 2.7% | -1.0% | 3.6% | -1.4%
CCOc1ccc(CCNS(=O)(=O)c2ccc3c(c2)N(C(C)=O)CCO3)cc1OCC | -5.4% | -13.6% | 0.1% | 39.6%
CCOC(=O)Cn1c(=O)oc2cc(S(=O)(=O)NCCc3ccc(C)cc3)ccc21 | -9.9% | ? | 5.2% | 10µM*
SMILES | NS1 function inh | AmpC detergent | AMA1 RON2 block | AmpC inh no detg
Cc1cc(C)nc(Nc2ccc(N3CCCC3)cc2)n1 | -5.2% | ? | 31.6µM* | -33.0%
COC(=O)C[C@@H]1CC[C@H](NC(=O)Nc2ccc(F)cc2)[C@@H](CO)O1 | / | / | -0.3% | /
CCOc1cc(C(=O)Nc2cc3c(cc2N2CCCC2)n(C)c(=O)c(=O)n3C)cc(OCC)c1OCC | / | 4.2% | / | /
COc1ccc(-c2n[nH]c3c2cnc2ccc(F)cc23)cc1 | / | 12.0% | / | /
CC(Nc1cc(N2CCN(C(=O)C(C)(C)C)CC2)ccc1[N+](=O)[O-])c1ccccc1 (stereo not given) | 11.7% | -4.3% | ? | 32.7%
CCOc1ccc(CC(=O)NNC(=S)NC)cc1 | 3.1% | 4.6% | 36.2% | -4.8%
COc1ccc(N2CCN(C(=O)c3cc(-c4cccs4)nc4ccccc34)CC2)cc1 | 5.7% | -7.9% | 12.6µM* | 25.0%
CC1(C(=O)Nc2ccc3[nH]ncc3c2)CCN1C(=O)CCc1ccccc1 (stereo not given) | / | / | 1.0% | /
COc1cc(OC)c(-c2c3cc(O)c(=O)cc-3oc3cc(O)c(O)cc23)cc1OC | 4.0% | ? | 7.94µM* | -17.5%
Cc1sc(/N=C/c2ccccc2O)c(C#N)c1C | -1.0% | ? | / | 2.6%
Cc1cc(C)c(Nc2cc(S(=O)(=O)O)c(N)c3c2C(=O)c2ccccc2C3=O)c(C)c1 | -16.3% | -11.2% | 28.2µM* | -3.4%
COCCNC(=O)C1(C)CCN(C(=O)c2ccc3sccc3c2)C1 (stereo not given) | / | / | 10.5% | /
NC(=O)[C@@H]1CCNc2c(I)cc([N+](=O)[O-])cc2C(=O)N[C@@H](CO)C(=O)N[C@@H](Cc2ccc(O)cc2)C(=O)N1 | 11.2µM* | 4.8% | / | -3.1%
COc1cc(C(CCN2CCCC(C)C2)c2c(OC)cc(OC)c3c2OC(=O)CC3c2ccc(N(C)C)cc2)cc(OC)c1OC (stereo not given) | -54.8% | 5.3% | 20µM* | 217.1%
CC(C)Cc1ccccc1S(N)(=O)=O | -14.3% | -9.9% | -4.8% | -19.1%
O=C1NC(=O)N(Cc2ccccc2Cl)C(=O)/C1=C/c1cccs1 | / | -3.4% | -2.4% | 20µM*
CO[C@@]1(NC(=O)C2SC(=C(C(N)=O)C(=O)O)S2)C(=O)N2C(C(=O)O)=C(CSc3nnnn3C)CS[C@@H]21 (stereo not given in full) | / | 17.8µM* | 7.7% | 7.08µM*
CC(=O)NC(CCS(C)(=O)=O)C(=O)Nc1ccccc1 (stereo not given) | -2.3% | ? | -2.3% | 5.01µM*
O=C(Nc1cccnc1)C1CC(=O)N(c2ccc(F)cc2)C1 (stereo not given) | 22.1% | 1.9% | -12.9% | -35.4%
O=C(Nc1ccnc(-c2ccncc2)n1)c1ccc(Cl)cc1 | 3.0% | 3.3% | -4.3% | 0.3%
O=S1(=O)C=C(SCc2ccc(Cl)c(Cl)c2)Nc2ccccc21 | -3.8% | 1.1% | 0.0% | 17.8µM*
CC1(C(=O)NC2CCc3ccccc32)CCN1CCc1ccccc1 (stereo not given) | / | / | -7.3% | /
NS(=O)(=O)c1cccc(NC(=O)CSc2nc3nc(-c4cccs4)cc(C(F)(F)F)c3c(=O)[nH]2)c1 | 2.0% | -1.9% | 18.4% | 15.8µM*
CN(C)c1ccc(/C=C2/C(=O)NC(=O)N(CCc3ccc(F)cc3)C2=O)cc1 | -16.4% | -8.5% | -7.8% | -44.9%
Cc1sc2nc(COC(=O)c3ccc(O)cc3)[nH]c(=O)c2c1C | -1.5% | 3.0% | 3.0% | 14.1µM*
SMILES | NS1 function inh | AmpC detergent | AMA1 RON2 block | AmpC inh no detg
Cc1ccc(-c2nnc3ccccc3c2C(=O)Nc2cccc(Cl)c2)cc1 | / | 3.5% | / | /
CCN(CC)S(=O)(=O)c1ccc2c(c1)c(=O)c(C(=O)N1CCN(c3ccc(F)cc3)CC1)cn2C | / | -0.2% | / | /
Cc1ccc(CNC(=O)CS(=O)(=O)Cc2nc(-c3ccccc3C)oc2C)cc1 | / | -1.5% | / | /
COc1ccccc1CCCNC(=O)C1CCC(=O)N(Cc2ccccc2F)C1 (stereo not given) | -5.8% | -11.5% | 11.8% | 58.8%
O=C(O)CC(CC(=O)NCC(O)c1ccccc1)c1ccccc1 (stereo not given) | -0.9% | -9.2% | -1.1% | -10.4%
COc1ccc(NC(=O)c2oc3ccc(S(=O)(=O)N4CCC5(CC4)OCCO5)cc3c2C)cc1 | 11.2µM* | -2.7% | -5.1% | 100.9%

Source: PubChem (National Center for Advancing Translational Sciences (NCATS))
